hcDAF-12 act: activators of H. contortus DAF-12 nuclear receptor; actives 1.4% (n = 370,000); activation, % at 6.8 µM; HEK293 hcDAF-12 lit1-tk-luc reporter, luminescence; 0% DMSO, 100% Δ7-dafachronic acid;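 active = activation above the mean of all tested compounds plus 3 SD, cut at about 5.5% in these data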
DAX1 inh-1: inhibits human nuclear receptor DAX1; actives 0.99% (n = 340,000); AID 504766; inhibition, % at 6.75 µM; P51843; HEK293 Gal4-DAX1 luciferase reporter, luminescence;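 active = inhibition above the mean over all tested compounds plus 3 SD, cut at about 4.2% in these data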;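 also: inhibition shows as a rise in luminescence from relieved DAX1 repression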
Target sequence (P51843 207-470 limits assumed): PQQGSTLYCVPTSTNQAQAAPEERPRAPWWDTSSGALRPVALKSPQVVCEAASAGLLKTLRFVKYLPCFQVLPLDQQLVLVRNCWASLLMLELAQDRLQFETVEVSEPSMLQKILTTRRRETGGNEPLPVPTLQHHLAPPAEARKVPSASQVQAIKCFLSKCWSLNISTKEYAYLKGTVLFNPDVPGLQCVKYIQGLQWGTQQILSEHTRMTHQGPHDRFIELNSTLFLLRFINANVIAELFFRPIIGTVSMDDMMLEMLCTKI
hgDAF-12 ag: activates the H. glycines DAF-12 receptor ligand-binding domain. HEK293 GAL4-hgDAF12 UAS-luciferase reporter, agonist luminescence; normalized to butyrate control. activation, % at 6.8 µM. actives 1.8% (n = 370,000). AID 687014;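 active = activation above a cutoff set at the mean of all screened compounds plus 3 SD, cut at about 10% in these data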
ssDAF-12 act: S. stercoralis DAF-12 activation, primary screen | HEK293 ssDAF-12/GRIP1 lit1-tk-luc reporter, luminescence; % of 3 µM dafachronic acid response | activation, % at 6.8 µM | actives 1% (n = 370,000);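 active = activation above the mean over all tested compounds plus 3 SD, cut at about 0.9% in these data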
Wee1 stabilizer: blocks degradation of human Wee1 kinase; HeLa Luc-Wee1K328M stability, luciferase luminescence; 100% = proteasome inhibitor MG132 effect; reporter increase, % at 5 µM; actives 1.2% (n = 220,000);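 active = activation above the mean of all tested compounds plus 3 SD, set per screening run, cut at about 8.8% in these data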;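 also: cells exposed to compound for 20 h before luminescence read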
DAX1 inh-2: inhibitors of DAX1 repression of SF-1 activated StAR promoter. HEK293T StAR-luciferase reporter, SF-1/DAX-1 repression relief. inhibition, % at 6.8 µM. actives 1.1% (n = 370,000);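 active = inhibition above the mean over all tested compounds plus 3 SD, cut at about 3.6% in these data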;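 also: higher inhibition means more luminescence from relief of DAX-1 repression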
Wee1 stab conf: confirmation of human Wee1 degradation inhibitors | shares compounds with Wee1 stabilizer | HeLa Luc-Wee1K328M degradation, luminescence; vehicle 0%, proteasome-blocked wells 100% | activation, % at 5 µM | actives 4% (n = 1,100); in the data active = activation above about 8.9%
A number is an active result; 0 = inactive; - = no result shown. An excerpt weighted towards active compounds, which were near 4.6% of everything screened.

SMILES | hcDAF-12 act | DAX1 inh-1 | hgDAF-12 ag | ssDAF-12 act | Wee1 stabilizer | DAX1 inh-2 | Wee1 stab conf
CC1(C(=O)NCc2ccccc2)CN(S(C)(=O)=O)CC(=O)N1CCc1ccccc1F (configuration not stated) | 0 | - | 0 | 0 | - | 0 | -
Cc1ccc(S(=O)(=O)N2CC3(O)CN(C(=O)OC(C)C)N(C(=O)OC(C)C)CC3(OC(=O)NCc3ccccc3F)C2)cc1 (configuration not stated) | 0 | 0 | 0 | 0 | - | 0 | -
CC1=CC(c2ccccc2)n2nnnc2N1 (configuration not stated) | 0 | 11 | 0 | 0 | 12 | 0 | 0
CC(C)Cn1c(-c2ccc(C#N)cc2)nc2c1c(=O)[nH]c(=O)n2CC(C)C | 0 | 0 | 0 | 0 | 36 | 0 | 0
C/C(CC(=O)Nc1ccc(C)c(Cl)c1)=N\NC(=O)Cc1ccccc1 | 0 | 0 | 0 | 0 | 0 | 0 | -
Cn1c(O)c(C2=c3ccccc3=NC2=O)sc1=Nc1ccc(Cl)cc1 | 0 | 0 | 0 | 0 | 13 | 0 | 0
Cc1ccn2c(=O)nc(SCC(=O)c3ccccc3)nc2c1 | 0 | 0 | 0 | 0 | - | 0 | -
CCOC(=O)C1=C(c2ccccc2)NC(=S)NC1c1cccc([N+](=O)[O-])c1 (configuration not stated) | 0 | 0 | 0 | 0 | 12 | 0 | 0
CNC(=S)NCc1ccc2[nH]c3c(c2c1)CCCC3 | 0 | 0 | 0 | 0 | 11 | 0 | 0
COc1ccc(NC(=O)c2cc(-c3ccco3)on2)c(OC)c1 | 0 | 0 | 0 | 0 | - | 0 | -
CC(=O)NC1=NN(C(C)=O)C(c2ccc(F)cc2)S1 (configuration not stated) | 0 | 0 | 0 | 0 | 0 | 0 | -
Cc1csc(C(=O)O)c1NC(=O)c1ccc(F)cc1 | 0 | 0 | 0 | 0 | - | 0 | -
O=C(OCC(=O)c1ccc[nH]1)C1=COCCO1 | 0 | 0 | 0 | 0 | - | 0 | -
Cc1nc(NC(=O)CSc2nnc(-c3ccc4c(c3)OCO4)o2)c(Cl)cc1Cl | 0 | 0 | 0 | 0 | 11 | 0 | 0
CCn1cc(C(=O)OCC(=O)N2C(C)CCCC2C)c(=O)c2ccc(C)nc21 (configuration not stated) | 0 | 0 | 0 | 0 | 11 | 0 | 0
CCCCNc1c2c(nc3c(-c4ccccc4)c(C)nn13)CCC2 | 0 | 0 | 0 | 0 | 13 | 0 | 0
Cc1csc(NC(=O)c2ccco2)c1C(=O)c1ccccc1 | 0 | 0 | 0 | 0 | 12 | 0 | 0
C=CCN1C(=O)[C@@H](CC(=O)NCCC(C)C)[C@]2(C(=O)OCC)CCCCC/C=C/12 | 0 | - | 0 | 0 | - | 0 | -
CC(C)CCNC(=S)Nc1ccc2nc3n(c(=O)c2c1)CCCCC3 | 0 | 0 | 0 | 0 | 11 | 0 | 0
Cc1ccc(S(=O)(=O)N2CCN(C(=O)CCc3c[nH]c4ccccc34)CC2)c(C)c1 | 0 | 0 | 0 | 0 | - | 0 | -
O=C(OCC(=O)N1CCc2ccccc2C1)c1cc(=O)[nH]c2ccccc12 | 0 | 0 | 0 | 0 | 16 | 0 | 0
O=C(CSc1nnc(Cc2ccccc2)n1-c1ccccc1)NNC(=O)Cc1ccccc1 | 0 | 0 | 0 | 0 | 17 | 0 | 0
COc1ccc(C2C(C(=O)Nc3ccc(C)c(C)c3)CCC(=O)N2c2ccc(OC)cc2)cc1 (configuration not stated) | 0 | - | 0 | 0 | - | 0 | -
Cc1ccc(NC(=O)CN(C)Cc2nc3ccccc3c(=O)[nH]2)c(Br)c1 | 0 | 0 | 0 | 0 | 11 | 0 | 0
CCCCN1C(=O)NC(NC(=O)c2ccco2)(C(F)(F)F)C1=O (configuration not stated) | 0 | 0 | 0 | 0 | 17 | 0 | 0
SMILES | hcDAF-12 act | DAX1 inh-1 | hgDAF-12 ag | ssDAF-12 act | Wee1 stabilizer | DAX1 inh-2 | Wee1 stab conf
O=C(NCc1cccs1)C1CCC(CNS(=O)(=O)c2ccccc2)CC1 (configuration not stated) | 0 | 0 | 0 | 0 | 12 | 0 | 0
CCN(CC)c1ccc(/C=N/NC(=S)NC)c(O)c1 | 0 | 0 | 0 | 0 | 14 | 0 | 0
Cc1csc(SCC(=O)Nc2cc(S(=O)(=O)N3CCCC3)ccc2Cl)n1 | 0 | 0 | 0 | 0 | 13 | 0 | 0
CCc1ccc(C2c3[nH]c4ccccc4c3CCN2C(=O)CNC(N)=O)cc1 (configuration not stated) | 0 | 0 | 0 | 0 | 23 | 0 | 0
CNS(=O)(=O)c1cccc(C(=O)OCC(=O)Nc2ccc(-c3nc4ccc(C)cc4s3)cc2)c1 | - | 0 | - | - | 0 | - | -
C/C=C/c1cc(CN2CCN(c3ccccc3)CC2)c(O)c(OC)c1 | 0 | 0 | 0 | 0 | 11 | 0 | 0
COC(=O)[C@@]12CCCCC3=C1N(CCC3)C(=O)[C@H]2CC(=O)NCCCCc1ccccc1 | 0 | - | 0 | 0 | - | 0 | -
COC(=O)c1sccc1NS(=O)(=O)c1ccccc1[N+](=O)[O-] | 0 | 0 | 0 | 0 | - | 0 | -
O=C(NCc1ccccn1)c1ccc2c(c1)N(Cc1ccccc1)CCS2 | 0 | 0 | 0 | 0 | 0 | 0 | -
CCCOc1ccc(C(=O)CCN2CCN(C(=O)OCC)CC2)cc1 | 0 | 0 | 0 | 0 | 17 | 0 | 0
COc1ccc([C@H]2OC(=O)C[C@@H]2C(=O)N2CCN(c3ccccc3Cl)CC2)cc1OC | 0 | - | 0 | 0 | - | 0 | -
O=C(COc1ccccc1[N+](=O)[O-])NNC(=O)Nc1cccc2ccccc12 | 0 | 0 | 0 | 0 | 16 | 0 | 0
CCC(=O)Nc1cc(OC)c(NC(=S)Nc2ccccc2CC)cc1OC | 0 | 0 | 0 | 0 | - | 0 | -
NC(=O)c1c[nH]c2ccccc12 | 0 | 0 | 0 | 0 | 0 | 0 | -
CC(=O)C1=CCC(c2ccccc2)N(S(C)(=O)=O)C1 (configuration not stated) | 0 | - | 0 | 0 | - | 0 | -
O=C(OCC(=O)N1CCN(c2ccccc2)CC1)C1CCCN1S(=O)(=O)c1ccc(Cl)cc1 (configuration not stated) | 0 | 0 | 0 | 0 | - | 0 | -
Cc1nc2ccc(NC(=O)COc3ccccc3C)cc2s1 | 0 | 0 | 0 | 0 | 0 | 0 | -
O=C(C[C@H]1CC[C@@H](NC(=O)C2CC2)[C@@H](CO)O1)NCc1ccccc1Cl | 0 | - | 0 | 0 | - | 0 | -
CS(=O)(=O)Nc1ccc(C(=O)Nc2ccc(S(=O)(=O)N3CCCCC3)cc2)cc1 | 0 | 0 | 0 | 0 | - | 0 | -
N#Cc1cnc(Nc2nc3ccccc3o2)nc1-c1ccccc1 | 0 | 0 | 0 | 0 | 0 | 0 | -
O=C1CCCN1CCc1cccc2ccccc12 | 0 | 0 | 0 | 0 | - | 0 | -
CC(C)(C)n1cnc2cc(NCc3cccs3)ccc21 | 0 | 0 | 0 | 0 | 0 | 0 | -
CCC(C)NC(=O)Cn1cnc2sc(C)c(S(=O)(=O)N3CCN(c4ncccn4)CC3)c2c1=O (configuration not stated) | 0 | 0 | 0 | 0 | 16 | 0 | 0
O=C(CSc1nc(-c2ccco2)cc(C(F)(F)F)n1)N1CCSCC1 | 0 | 0 | 0 | 0 | 12 | 0 | 0

Source: PubChem
